# Bioassay records deposited in PubChem by National Center for Advancing Translational Sciences (NCATS).
# An excerpt weighted towards active compounds, which were near 9.3% of everything screened.
# SMN2 splice enh = SMN2 splice variant enhancement. HEK293 SMN2-luciferase splicing reporter, luminescence, 30-36 h. Potency, µM (titrated, usually from 46.1 µM), actives largely listed as activators. 210,000 tested, 2.8% active; also: nearly all actives have a fitted effect of over 55% in size
#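 HEK293 cells carry an SMN2 […]–luciferase reporter in which exon 7 inclusion puts luciferase in frame. Cells were plated 10-12 h before compound addition, then incubated 30-36 h at 37C. ONE-Glo luminescence was read; sodium butyrate at 4.5 mM final served as control.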
# FLuc counter = counter-screen for miR-21 project: firefly luciferase inhibitors or activators | P08659 | purified FLuc, Km substrates, luminescence inhibition | Potency, µM (series often up to 57.5 µM), hits mostly inhibitors | 360,000 tested, 6.9% active | AID 588342; also: nearly all actives have a fitted effect of over 55% in size
# Target sequence (P08659 whole entry, looked up): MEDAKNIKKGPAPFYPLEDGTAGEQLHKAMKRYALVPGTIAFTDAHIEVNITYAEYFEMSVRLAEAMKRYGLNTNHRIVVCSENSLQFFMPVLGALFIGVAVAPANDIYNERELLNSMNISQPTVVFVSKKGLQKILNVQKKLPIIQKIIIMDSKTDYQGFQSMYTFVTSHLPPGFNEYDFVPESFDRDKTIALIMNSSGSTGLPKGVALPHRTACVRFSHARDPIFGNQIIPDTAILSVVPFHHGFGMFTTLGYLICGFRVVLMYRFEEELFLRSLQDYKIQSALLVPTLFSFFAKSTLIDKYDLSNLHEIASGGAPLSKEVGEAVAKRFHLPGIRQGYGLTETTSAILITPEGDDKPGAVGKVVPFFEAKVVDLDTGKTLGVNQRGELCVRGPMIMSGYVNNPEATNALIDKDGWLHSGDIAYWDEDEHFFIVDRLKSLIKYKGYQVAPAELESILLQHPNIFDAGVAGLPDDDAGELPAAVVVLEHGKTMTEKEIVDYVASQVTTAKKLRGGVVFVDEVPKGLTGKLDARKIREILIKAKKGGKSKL
#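 Purified P. pyralis luciferase, 10 nM final, with Km-level 10 uM D-luciferin and 10 uM ATP in 50 mM Tris acetate pH 7.5, 10 mM Mg acetate, 0.01% Tween-20, 0.05% BSA; 6-point qHTS titration about 60 µM downward; luminescence read.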
# Rab9 prom act = activators of Rab9 promoter; Potency, µM (doses to about 9.22 µM), most hits filed as activators; AID 485297; Huh7 Rab9 promoter-luciferase reporter, luminescence, 24 h; 320,000 tested, 2.8% active; also: nearly all actives have a fitted effect of over 60% in size
#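 Luciferase signal after 10 min detection reagent at ambient indicates Rab9 promoter upregulation; stably transfected Huh7 cells were treated 24 h with compound in DMSO at 37 °C, 5% CO2.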
# ELG1 genotox = induces genotoxicity in HEK293T cells with luciferase-tagged ELG1; HEK293T ELG1-luciferase reporter, luminescence, 16 h; Potency, µM (doses to about 46 µM), actives largely listed as activators; 330,000 tested, 1.3% active; AID 504466; also: nearly all actives have a fitted effect of over 60% in size
#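 Genotoxic stress is detected as increased luminescence from luciferase-tagged ELG1 in HEK293T cells, measured with ONE-Glo after a 16 hr treatment at 37 °C.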
# ELG1 DNA repair = ELG1-dependent DNA repair inhibition; HEK293T ELG1-luciferase reporter, luminescence, 16 h; DNA damage induced by 5-fluorouridine; Potency, µM (doses to about 46.1 µM), usual class: inhibitors; 330,000 tested, 2.3% active; AID 504467; also: nearly all actives have a fitted effect of over 55% in size
#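 5-Fluorouridine DNA damage + compound/DMSO, 2,000 cells/well, 16 h, 37 °C/5% CO2. ONE-Glo, 30 min RT, luminescence. Readout = decrease in reporter signal.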
# NPC1 promoter act = activates the NPC1 promoter; Huh7 NPC1 promoter luciferase reporter, 24 h; 320,000 tested, 2.4% active; Potency, µM (top dose mostly 9.22 µM), hits mostly activators; also: nearly all actives have a fitted effect of over 60% in size
#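 Quantitative HTS used a cell-based reporter: Huh7 cells stably bearing the NPC1 promoter upstream of luciferase were treated with compounds for 24 h, and promoter activation was read as luminescence.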
# A number is an active result; – = inactive; ? = inconclusive; · = not tested or not shown. Calls follow the shape of the dose curve; as a rule, active = well fitted curve in the direction sought with a large enough effect; inconclusive = small, poorly fitted or top-dose-only effect, or another doubt; inactive = no such curve, though single readings can be large; an effect the other way counts as inactive or inconclusive.
SMILES,SMN2 splice enh,FLuc counter,Rab9 prom act,ELG1 genotox,ELG1 DNA repair,NPC1 promoter act
Cc1cc(C(=O)COC(=O)c2ccc(N)cc2)c(C)n1-c1c(C)n(C)n(-c2ccccc2)c1=O,–,–,–,–,–,–
COc1ccc(C2CC(=O)c3ccccc3O2)cc1 (stereo unspecified),–,15µM,?,?,?,?
Cc1ccsc1CCN1C(=O)N(c2ccccc2)C(=O)C1CC(=O)Nc1ccc(Cl)cc1 (stereo unspecified),–,–,·,·,·,·
CCOc1ccc(C(=O)/C=C/c2ccc(SC)cc2)cc1,–,5.4µM,–,–,–,–
CC(C)(C)c1cc(NC(=O)c2ccco2)no1,·,5.4µM,0.63µM,1.3µM,?,1.8µM
Cn1c(=O)c2nc(SCC(=O)Nc3ccc(OC(F)(F)F)cc3)n(C)c2n(C)c1=O,·,–,·,·,·,·
Fc1ccc(-c2cn3cc(Cc4ccccc4)sc3n2)cc1,6.31µM,0.12µM,·,·,·,·
CN(C)/C=C(\C#N)C(=O)N/N=C/c1ccc(F)cc1,–,17µM,–,–,–,–
COc1cccc(-c2cc(C(=O)Nc3cccc(O)c3)no2)c1,–,0.426µM,?,?,?,?
Cc1ccc(NC(=O)Cc2c(O)c3ccccc3[nH]c2=O)c(C)c1,·,16.9µM,–,–,–,–
Nc1ccc(/C=C/c2ccc3ncccc3c2)cc1,·,0.3µM,0.28µM,?,?,0.45µM
CC(=O)c1sc(NC(=O)c2cccnc2Cl)nc1C,·,?,–,–,–,–
CC(N)(C(=O)O)c1ccc(S(=O)(=O)O)cc1 (stereo unspecified),–,·,·,·,·,·
Cc1ccc(NC(=O)CCOc2ccccc2)cc1,·,13.5µM,3.55µM,?,?,?
Nc1no[n+]([O-])c1-c1ccccc1,–,–,–,–,–,–
CC(=O)Nc1ccc(NC(=O)CSC2=NCCS2)cc1,–,–,–,–,–,–
CCOc1ccccc1NC(=O)CSC1=Nc2ccccc2C2=NC(CC(=O)NCc3ccc4c(c3)OCO4)C(=O)N12 (stereo unspecified),–,–,·,·,·,·
Cc1c(Cl)cccc1NC(=O)Nc1c[nH]c(=O)[nH]c1=O,·,–,·,·,·,·
COc1ccc(/C=C(\C#N)C(=O)N2COCC2(C)C)cc1,·,–,–,–,?,–
Cn1cccc1/C=C1\SC(=Nc2ccc(O)cc2)NC1=O,·,?,–,16µM,?,–
COc1ccc(CNC(=O)CCc2c(C)nn(-c3ccc(N4CCCCC4)nn3)c2C)cc1,·,–,·,·,·,·
Cc1ccc(/C=C2\SC(=S)N(CCCC(=O)Nc3ccccn3)C2=O)cc1,–,13µM,–,–,?,–
COc1ccc(OC)c2c(N3CC(C)OC(C)C3)cc(C(F)(F)F)nc12 (stereo unspecified),·,7.57µM,3.16µM,?,?,2.82µM
COc1cc(C(=O)N/N=C(\C)c2ccccn2)cc(OC)c1OC,·,–,–,–,–,–
Cc1nc(N2CCCC2)ncc1C(=O)NCc1ccccc1Cl,·,–,·,·,·,·
SMILES,SMN2 splice enh,FLuc counter,Rab9 prom act,ELG1 genotox,ELG1 DNA repair,NPC1 promoter act
COc1cccc(-c2nnc3sc(C4CCCCC4)nn23)c1,–,–,–,–,4.61µM,–
CN(C)c1ccc(CNC(=O)c2ccc(NC(=O)c3nsc4ccccc34)cc2)cc1,·,2.69µM,·,·,·,·
COc1ccc(C(=O)Nc2ccc3c(c2)nc2n3CCSC2)cc1,–,7.57µM,?,?,?,2.82µM
Nc1c(Cl)cc(-c2cn(CCC(=O)O)c(-c3ccc(Cl)nc3)n2)cc1Cl,·,–,–,–,–,–
CNC(=O)c1cccc(NC(=O)c2cc(-c3ccccc3)nc3c2cnn3C(C)C)c1,·,–,–,–,7.9µM,–
CC(C)Cc1ccc(C(=O)Nc2ccc(Cc3ccncc3)cc2)o1,·,?,–,–,21µM,–
Cc1nn(-c2ccc(Cl)cc2)c2nc(-c3cccnc3)cc(C(F)(F)F)c12,–,–,·,·,·,·
Cn1ncc2c(NCc3ccc(Cl)cc3)ncnc21,·,–,·,·,·,·
